Several values for one entry are separate records, joined by “and”; a condition that tells them apart may be missing. Equal entries are not always repeated. About 1,000 (0.43%) of roughly 230,000 compounds were called active. Calls come from the whole dose curve; as a rule, active = well fitted inhibition curve with a large enough effect (not every such curve was filed as active); inactive = no such curve, though single readings can be large or run the other way. The sample as a whole holds a higher share of actives than the screen did.
biological target: Guanine nucleotide-binding protein G(i) subunit alpha-1 (Homo sapiens) (UniProt P63096); assay: qHTS Assay for Inhibitors of RGS12 GoLoco Motif Activity (Red Fluorophore); conditions: Gai1:RGS12 GoLoco peptide FP, rhodamine, 10 min; series mostly up to 61.6 µM; activity, negative = inhibition: at the top concentration; note: nearly all actives have a fitted effect of over 30% in size
From the text: Assay Submitter: Siderovski, David P, University of North Carolina at Chapel Hill
Screening Center PI: Austin, C.P.
Screening Center: NIH Chemical Genomics Center [NCGC]
G-protein-coupled receptors (GPCRs) are major targets for drug discovery. The regulator of G-protein signaling (RGS)-protein family has important roles in GPCR signal transduction. RGS proteins contain a conserved RGS-box, which is often accompanied by other signaling regulatory elements. RGS proteins accelerate the deactivation of G proteins to reduce GPCR signaling; however, some also have an effector function and transmit signals. Combining GPCR agonists with RGS inhibitors should potentiate responses, and could markedly increase the agonist's regional specificity. The diversity of RGS proteins with highly localized and dynamically regulated distributions in brain makes them attractive targets for pharmacotherapy of central nervous system disorders. […] A complex of Gai1 and fluorescently labeled G-alpha-binding peptide (the "GoLoco motif") derived from RGS12 is incubated with library members. Inhibitors of the binding are detected by a decrease in the fluorescence polarization (FP) of the fluorophore. Protein was supplied by Prof. David Siderovski, University of North Carolina at Chapel Hill.
Assay Buffer: 10 mM Tris-HCl, 150 mM NaCl, 0.1 mM GDP (prepared fresh), and 0.05% NP40 at pH 7.5.
15 nM Rhodamine labeled peptide/25 nM protein in columns 1, 2, 5 - 48. Titration of unlabeled peptide control ([H][…][NH2], custom synthesized and HPLC-purified by Tufts University Core Facility) from 20 mM, then 1:2 dilution, 16-point in duplicate, pin-transferred to column 2, rows 1 to 32. Column 1 is neutral.
Rhodamine-labeled peptide (Rhodamine-[…]-NH2) was custom-synthesized and HPLC-purified by Invitrogen (Carlsbad, CA).
Four uL of reagents were dispensed to 1536-well Greiner black solid-bottom plates. Compounds and controls (23 nL) were transferred via Kalypsys PinTool. The plates were incubated for 10 min at room temperature, and then read on ViewLux (Perkin-Elmer) High-throughput CCD imager using BODIPY for the rhodamine-labeled decapeptide probe. During dispense, reagent bottles were kept submerged into 4 deg C water bath and all liquid lines were covered with aluminum foil to minimize probe and protein degradation. All screening operations were performed on a Kalypsys robotic system (Kalypsys, Inc., San Diego, CA) containing one RX-130 and two RX-90 anthropomorphic robotic arms.
% is set by controls: 0 for no effect and ±100 for the full control effect; potency is the fitted concentration of half-maximal effect.

Chain of Guanine nucleotide-binding protein G(i) subunit alpha-1 (Homo sapiens) (P63096 whole entry, looked up): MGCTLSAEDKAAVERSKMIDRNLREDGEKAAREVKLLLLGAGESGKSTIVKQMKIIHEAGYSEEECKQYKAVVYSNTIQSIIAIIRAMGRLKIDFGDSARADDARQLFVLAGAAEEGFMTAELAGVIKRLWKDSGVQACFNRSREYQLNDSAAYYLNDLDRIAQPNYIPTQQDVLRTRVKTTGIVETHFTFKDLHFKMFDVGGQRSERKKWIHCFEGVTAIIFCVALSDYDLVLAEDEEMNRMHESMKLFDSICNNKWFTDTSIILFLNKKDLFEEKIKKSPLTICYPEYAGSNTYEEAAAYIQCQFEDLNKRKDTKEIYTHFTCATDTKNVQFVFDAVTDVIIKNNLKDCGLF

activity, negative = inhibition, inactive:
CCOC(=O)c1ccc(NC(=O)CSc2nnc(COc3ccccc3OC)n2C)cc1 9.95%
CCOC(=O)c1ccc(NC(=O)Cn2cnc3cc(C)c(C)cc32)cc1 6.97%
CCOC(=O)C1=C(C)c2ccccc2OC1(C)C(=O)OCC (stereo unspecified) -4.52% [at 88.7 µM]
Cc1ccccc1-n1nnnc1SCCCC(=O)c1ccc(F)cc1 11.6%
N#Cc1ccsc1NC(=O)CN1CCN(S(=O)(=O)c2cc(Cl)ccc2Cl)CC1 9.81%
CCOc1ccc(N=NS(=O)(=O)O)cc1 -17.6% [at 14.2 µM]
Cc1ccccc1CC1(CO)CCCN(Cc2ccc3c(c2)OCCO3)C1 (stereo unspecified) -5.36%
NCCC(=O)c1ccccc1N -0.0525%
CCCc1ccc(-c2c(C)sc(NC(=O)c3ccnn3C)c2C#N)cc1 1.09%
CC(C)=C(NC(=O)c1ccccc1)C(=O)N/N=C(\C)c1ccccc1O -1%
Cc1ccc2[nH]c(=O)c(CN(CCCN(C)C)C(=O)Nc3cccc(Cl)c3)cc2c1 2.71%
N=C1C(c2nc3ccccc3s2)=C(O)CN1NC(=O)c1ccc([N+](=O)[O-])cc1 6.8%
COc1ccc(/C=C(\C#N)C(=O)NCCCn2ccnc2)cc1 -7.5%
CCOC(=O)c1cnc(SC)nc1Sc1ccc(Cl)cc1Cl 0.136%
O=P(O)(O)OC[C@H](O)CO 2.38%
CCOC(=O)c1c(NC(=S)NC)sc2c1CCCC2 0.716%
Cc1ccc(NC(=O)CN2CCCCC2)c2c1CC(C)(C)O2 -3.9%
Cc1ccc(Nc2cc(C)nc3c(C)ccc([N+](=O)[O-])c23)cc1 5.73%
NCCCCC(N)C(=O)O (stereo unspecified) 3.62%
CC(C)[C@@H]1NC(=O)[C@H](Cc2ccccc2)NC(=O)[C@@H](CC(=O)O)NC(=O)CNC(=O)[C@H](CCCNC(=N)N)NC1=O 8.69%
CCS(=O)(=O)N1Cc2ccccc2CC1C(=O)Nc1nc2ccc(F)cc2s1 (stereo unspecified) 2.6%
O=C(NCc1cc(C(F)(F)F)cc(C(F)(F)F)c1)C1CC(c2cccc(F)c2)=NO1 (stereo unspecified) -20.7%
Cc1ccccc1-c1n[nH]c(=S)n1/N=C/c1ccc(-c2ccccc2Br)o1 8.75%
O=c1[nH]cnc2c1c(-c1ccccc1)cn2-c1ccc(F)cc1 1.55%
Clc1ccc(CSc2nnc3c(n2)[nH]c2ccccc23)cc1 1.68%
COC(c1ccccc1)(c1ccccc1)C(Oc1nc(C)cc(C)n1)C(=O)O (stereo unspecified) 3.51%
COc1cccc(NC(=O)CN(C)C(=O)/C=C/c2cc(OC)ccc2OC)c1 6.97%
O=C(NCCc1c[nH]c2ccccc12)c1cc2ccccc2oc1=O -2.24%
CN(c1ccccc1)S(=O)(=O)c1cc(C(=O)Nc2nc3ccccc3[nH]2)ccc1Cl 13.7%
CCC(C)[C@@H](N)C(=O)O (stereo partly specified) -0.853%
CC1=C/C(=N\S(=O)(=O)c2ccccc2)C(C(C)C)=CC1=O 16%
Cc1ccc(S(=O)(=O)c2ccc(Oc3ccccc3)cc2)cc1 6.2%
CC#CC[N+](C)(C)CCCCCC -9%
NC(=O)C(=O)N/N=C/c1ccc([N+](=O)[O-])o1 1.84%
S=c1[nH]nc(-c2ccccc2)n1/N=C/c1c[nH]c2ccccc12 9.19%
CSC(=S)N/N=C/c1c[nH]c2ccccc12 4.52%
Cc1ccc(CCCOC(=O)C[N+]2(C)CCCCC2)cc1 15.3%
CCCCOC(=O)Cn1c(=O)n(CC(=O)OCCCC)c2cc(C)ccc21 0.114%
C[C@@]12CCC(=O)C=C1CC[C@H]1C2[C@@H](O)C[C@]2(C)[C@@H]1CC[C@@]2(O)C(=O)COC(=O)C1CCCC1 (stereo partly specified) -1.69% [at 14.2 µM]
O=C(CC1SC(=Nc2ccccc2)N(Cc2ccccn2)C1=O)Nc1cccc(Cl)c1 (stereo unspecified) 17.4%
CC(C)S(=O)(=O)c1csc(NC(=O)Nc2ccc(Cl)cc2)c1Cl 3.76%
CC(C)N(Cc1ccccc1)C(=O)COC(=O)c1cnccn1 0.644%
CCO[C@H]1OC(C(=O)NCc2ccccc2)=C[C@@H](c2coc3ccccc3c2=O)[C@@H]1CCCO 10.1%
Cc1ccc(-c2ncc(Cl)cc2-c2ccc(S(C)(=O)=O)cc2)cn1 0.142%
CCOC(=O)N/N=C/c1cn(Cc2ccccc2Cl)c2ccccc12 -6.07%
CN1CCN(/N=C2/C(=O)Nc3ccc([N+](=O)[O-])cc32)CC1 4.86%
O=C(CSc1nc2ccccc2s1)Nc1ccc(C(=O)O)cc1 16.3%
Cc1nn(-c2cc(Cl)ccc2N)c(=O)c2ccccc12 -13.2%
CCOC(=O)c1c(N)sc(C(C)=O)c1C 5.69%
COC(=O)c1nn(-c2cccc(Cl)c2)ccc1=O 5.66%
Cc1ccc(-c2nc3ccccc3[nH]c2=O)cc1 0.424%
Cc1ccnc(Nc2nc3ccccc3s2)n1 4.81%
CCOc1ccc(C(O)Cn2c(=N)n(CCN3CCCCC3)c3ccccc32)cc1 (stereo unspecified) 9.41%
C=C1O[C@@](CO)(n2cnc3c(N)ncnc32)[C@H](O)[C@@H]1O 1.48%
CC(Sc1nc2c([nH]c3ccccc32)c(=O)n1C)c1ccccc1 (stereo unspecified) -2.16%
O=C(Nc1ccc(O)cc1)c1ccccc1O 0.336%
Cc1nc(-c2ccccc2)sc1C(=O)/C=C/N(C)C 8.99%
CC(=O)c1ccc(OCCN2CCOCC2)cc1 -13.5%
O=C1OC(c2ccc(Cl)cc2)=N/C1=C\c1cccnc1 12%
CC(C)c1cnc(NC(=O)Cc2ccccc2)s1 9.35%
Cc1ccc(C(=O)N/C(=C/c2ccco2)C(=O)NCCc2c[nH]c3ccccc23)cc1C 12.3%
O=C(C1=C[C@H](C2CC2)C[C@H](OCc2ccc(CO)cc2)O1)N1CCN(Cc2ccccc2)CC1 3.38%
Cc1cccc(-n2c(=O)c3c(C)c(C)sc3n(CC(N)=O)c2=O)c1 -2.7%
COc1ccc(S(=O)(=O)N2CN(CCc3ccc(OC)c(OC)c3)c3nc4ccccc4nc32)cc1 6.37%
NC1CCN(O)C1=O (stereo unspecified) 7.53%
O=P(O)(CN1CCCCCC1)C1Cc2ccccc2C1 -3.29%
CN(C)/C(CN1CCCCC1)=C1\N=C(c2ccccc2)OC1=O -2.52%
Cc1ccccc1CN1C[C@@H]2C[C@@H](c3ccc4nsnc4c3)N3CCC[C@@]23C1=O 6.4%
CCOC(=O)N1CCC(N(CCOC)C(=O)Nc2ccc(C)c(C)c2)CC1 -6.31%
O=C(NCc1ccccn1)c1c(O)c2c([nH]c1=O)CCCC2 -0.895%
Cc1cccc(Br)c1 0.712%
C=C(C(C)=O)C(O)c1ccc([N+](=O)[O-])cc1 (stereo unspecified) -2.53%
COC(=O)c1sc(=S)n(-c2ccccc2)c1N -8.96%
O=C(/C=C/NCc1ccc(F)cc1)c1ccccc1 -3.93%
COc1ccc(OCCC(=O)c2ccc(OC)cc2)cc1 3.76%
O=c1ccn([C@@H]2O[C@H](COP(=O)(O)OP(=O)(O)OP(=O)(O)O)[C@@H](O)[C@H]2O)c(=O)[nH]1 1.87%
O=C(CCCNS(=O)(=O)c1cccc2nsnc12)NCCN1CCN(c2ccccc2F)CC1 -6.83%
N#C/C(=C\c1ccc(-c2cccc([N+](=O)[O-])c2)o1)C(=O)NCCN1CCOCC1 3.44%
CCOC(=O)c1cnc2[nH]c3ccccc3n2c1=O 10.1%
CC(=O)OC1C([N+]2(C)CCCCC2)C[C@H]2C3CC[C@H]4C[C@H](OC(C)=O)C([N+]5(C)CCCCC5)CC4(C)C3CCC12C (stereo partly specified) 4.19%
CC(C)(C)C1CCC(=NNC(=O)c2cc(-c3ccccc3)n[nH]2)CC1 (stereo unspecified) 10.8%
CC(O)[C@@H](N)C(=O)O (stereo partly specified) 0.527%
O=c1[nH]c2c(c(=O)n1Cc1ccccc1)CCC2 -1.69%
CCc1ccc(-n2c(SCc3cc(=O)n4cc(Br)ccc4n3)nc3[nH]ncc3c2=O)cc1 9%
O=[N+]([O-])c1ccc(N2CCN(CC(O)COc3ccccc3)CC2)cc1 (stereo unspecified) -3.92%
Oc1ccc(CNc2ccccc2O)cc1 71.8%
CC(N)(C(=O)O)c1ccc(-c2nn[nH]n2)cc1 (stereo unspecified) 3.74%
O=C(OCc1ccccc1)c1ccc(O)cc1 9.09%
O=C1OCCN1C(=O)[C@H]1[C@H](c2ccc(Cl)cc2)C(c2cccc(Cl)c2)=NN1c1ccc(Br)cc1 7.07%
Cc1csc(-c2coc3cc(O[C@@H]4O[C@H](CO)[C@@H](O)[C@@H](O)[C@H]4O)ccc3c2=O)n1 2.68%
O=C(Nc1cccc(F)c1)N1CCC2(CC1)CCN(S(=O)(=O)c1ccccc1)CC2 8.81%

Potency, inactive:
COc1ccc(CCCOC(Cn2ccnc2)c2ccc(OC)cc2)cc1 (stereo unspecified)

Potency, active:
CC1=C/C(=N\OS(=O)(=O)c2ccccc2)C=CC1=O 28.2 µM
C[n+]1ccc(/C=C/c2c[nH]c3ccccc23)cc1 0.562 µM
Cc1ccnc(-n2sc3ccccc3c2=O)n1 14.1 µM
O=c1[nH]c2ccccc2n2c(-c3ccccc3)nnc12 12.6 µM
O=[N+]([O-])c1c(NCCO)cc(Sc2nc3ccccc3s2)c2nonc12 8.91 µM
Cc1nn(C)cc1N1C(=O)c2cccc3c(N)ccc(c23)C1=O 14.1 µM
CCOC(=O)c1cc2n(c1N)-c1ccccc1C2=O 17.8 µM
Cc1ccc(C2=C/C(=C\c3cccnc3)C(=O)O2)cc1 0.794 µM
CCOC(=O)c1ccc(NC(=O)CSc2ncccn2)cc1 2.82 µM
Nc1ccc2c3c(cccc13)C(=O)NC2=O 3.16 µM and 20 µM
COc1ccc(-c2nc(CS(=O)CC(=O)NCc3ccccn3)c(C)o2)cc1 (stereo unspecified) 14.1 µM
Cc1cc2nc3c(=O)[nH]c(=O)nc-3n(C[C@H](O)[C@H](O)[C@H](O)CO)c2cc1C 17.8 µM
CC(C)CCOc1ccc(C(=O)C[N+]2(C)CCOCC2)cc1 3.55 µM
C[N+](C)(C)CCNC(=O)c1c(O)c2c([nH]c1=O)CCCC2 1.12 µM

Reference: PubChem BioAssay AID880 (National Center for Advancing Translational Sciences (NCATS), 2007)
